PubChem BioAssay (Tox21)
Where “and” joins values, the source holds several entries; their conditions need not be identical. Identical values can stand only once. Inconclusive results are not listed. The source holds several records for some structures; these can differ, active in one and inactive in another. Calls of active or inactive are those of the source. Unless noted, calls come from the whole dose curve; as a rule, active = well fitted curve in the direction sought with a large enough effect in the repeat runs; inconclusive = weak or mixed curves; inactive = no such curve, though single readings can be large; an effect the other way counts as inactive or inconclusive.

Key:
[1] = target: Thyrotropin receptor (Homo sapiens) (UniProt P16473); experiment: qHTS assay to identify small molecule agonists of the thyroid stimulating hormone receptor (TSHR) signaling pathway (AID 1224843; calls by dose curve; note: nearly all actives have a fitted effect of over 45% in size)
Sequence of Thyrotropin receptor (Homo sapiens) (P16473 whole entry, looked up): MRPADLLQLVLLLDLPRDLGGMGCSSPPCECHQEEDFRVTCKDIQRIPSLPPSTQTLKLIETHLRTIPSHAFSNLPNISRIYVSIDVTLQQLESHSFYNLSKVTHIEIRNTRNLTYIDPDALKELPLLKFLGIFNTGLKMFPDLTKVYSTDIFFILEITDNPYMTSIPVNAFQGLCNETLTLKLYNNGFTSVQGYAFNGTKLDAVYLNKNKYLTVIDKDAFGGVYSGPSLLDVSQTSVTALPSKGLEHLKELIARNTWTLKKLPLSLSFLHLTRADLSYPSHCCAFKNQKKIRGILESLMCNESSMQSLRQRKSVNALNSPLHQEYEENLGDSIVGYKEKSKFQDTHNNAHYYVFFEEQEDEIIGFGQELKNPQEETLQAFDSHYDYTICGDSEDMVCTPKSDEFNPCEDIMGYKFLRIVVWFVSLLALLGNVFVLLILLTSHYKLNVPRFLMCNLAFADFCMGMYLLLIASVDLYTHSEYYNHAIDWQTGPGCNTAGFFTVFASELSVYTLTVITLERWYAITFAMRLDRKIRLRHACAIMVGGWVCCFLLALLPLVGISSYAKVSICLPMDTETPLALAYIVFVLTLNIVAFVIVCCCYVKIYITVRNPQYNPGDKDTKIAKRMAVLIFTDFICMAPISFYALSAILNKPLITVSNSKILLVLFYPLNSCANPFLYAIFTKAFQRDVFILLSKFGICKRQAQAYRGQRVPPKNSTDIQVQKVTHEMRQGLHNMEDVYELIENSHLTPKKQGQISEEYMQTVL
Outline: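 Using 15 concentrations per compound in triplicate, cAMP production was monitored in TSHR-HEK293 cells after 30 min compound incubation at RT; HTRF reagents followed, with fluorescence intensity recorded after 1 h.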

[2] = qHTS assay to identify small molecule agonists of the hypoxia (HIF-1) signaling pathway - cell viability counter screen (AID 1224844; calls by dose curve; note: nearly all actives have a fitted effect of over 50% in size)
Outline: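 In this counter screen, HRE-bla ME-180 cell viability after 17 hrs of compound exposure at 37C was read by CellTiter-Glo luminescence, multiplexed with the beta-lactamase reporter measurement.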

[3] = qHTS assay to identify small molecule agonists of H2AX (AID 1224845; active = well fitted activation curve with a large enough effect in the signal ratio in the repeat runs, not every such curve was filed as active; the % refers to the signal ratio)
Outline: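 Wild-type CHO-K1 cells plated overnight, then exposed 3 hr at 37C to compounds at 15 concentrations (0.76% DMSO). Lysed, then HTRF anti-pH2AX(S139)-cryptate/anti-H2AX-d2 detection after 24 hr at room temperature; emissions 665 and 620 nm.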

[4] = qHTS assay to identify small molecule agonists of H2AX - cell viability counter screen (AID 1224847; calls by dose curve; note: top concentration of the series differs between compounds; nearly all actives have a fitted effect of over 30% in size)
Outline: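 Compounds tested at 15 concentrations were incubated 3 hr at 37C with wild-type CHO-K1 cells; cellular ATP-based luminescence (CellTiter-Glo) indicated viability.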

[5] = qHTS assay to identify small molecule antagonists of the estrogen related receptor (ERR) signaling pathway from Tox21 library (AID 1224848); note: nearly all actives have a fitted effect of over 50% in size
Outline: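 Tox21 10K compounds in DMSO tested for ERR pathway antagonism in NTP's ERR cell line; 18 h, 37 C exposure; ONE-Glo luminescence.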

[6] = qHTS assay to identify small molecule agonists of the estrogen related receptor (ERR) signaling pathway from Tox21 library (AID 1224849; calls by dose curve; note: nearly all actives have a fitted effect of over 15% in size); settings: ERR reporter cell line, ONE-Glo luciferase, 18 h
Outline: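 Luciferase activity in ERR pathway reporter cells served as the agonist readout; exposure lasted 18 h at 37 C, with ONE-Glo detection after 30 min at room temperature.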

[7] = qHTS RealTime-Glo MT Cell Viability Assay in HepG2 cells - 24 hour (AID 1224867); note: nearly all actives have a fitted effect of over 50% in size
Outline: (§1)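 Luminescence read-out: viable HepG2 cells reduce a prosubstrate to a NanoLuc substrate, giving a signal proportional to live cell number. Reads taken at 0, 8, 16, 24, 32 and 40 h of compound exposure at 37 C.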

[8] = qHTS RealTime-Glo MT Cell Viability Assay in HEK293 cells - 32 hour (AID 1224868); note: nearly all actives have a fitted effect of over 50% in size; note: potency is the fitted concentration of half-maximal effect
Outline: (§2)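 Nonlytic real-time viability readout: viable cells convert prosubstrate to NanoLuc substrate, giving luminescence proportional to live cell number. HEK293, 600 cells/well, compound added after 5 h, continuous culture at 37 C.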

[9] = A CellTox Green Cytotoxicity Assay to monitor cytotoxicity in HEK293 cells - 0 hour (AID 1224869); note: nearly all actives have a fitted effect of over 50% in size
Outline: (§3)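 Real-time, in one plate: 600 HEK293 cells/well with dead-cell DNA dye, pinned compound after 5 h, 37 C incubation over 40 h; viable cells give no appreciable fluorescence.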

[10] = qHTS RealTime-Glo MT Cell Viability Assay in HepG2 cells - 40 hour (AID 1224870); note: nearly all actives have a fitted effect of over 50% in size
Outline: (§4)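 HepG2 cells mixed with RealTime-Glo MT reagents (NanoLuc plus cell-permeant prosubstrate) were seeded at 600 cells/well, incubated 5 h at 37 C/5% CO2, then pinned with compounds in DMSO; nonlytic luminescence tracked viability during 40 h treatment.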

[11] = A CellTox Green Cytotoxicity Assay to monitor cytotoxicity in HEK293 cells - 40 hour (AID 1224871); note: nearly all actives have a fitted effect of over 45% in size
Outline: as §3

[12] = qHTS RealTime-Glo MT Cell Viability Assay in HEK293 cells - 16 hour (AID 1224872)
Outline: as §2

[13] = qHTS RealTime-Glo MT Cell Viability Assay in HepG2 cells - 8 hour (AID 1224873); note: nearly all actives have a fitted effect of over 55% in size
Outline: as §4

[14] = qHTS RealTime-Glo MT Cell Viability Assay in HEK293 cells - 40 hour (AID 1224874); settings: RealTime-Glo luminescence; max response: stronger effect = lower value; note: nearly all actives have a fitted effect of over 50% in size; note: potency is the fitted concentration of half-maximal effect
Outline: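 Kinetic, non-lysing viability readout. Seed HEK293 (600/well) with reagent, incubate 5 h at 37 C/5% CO2, pin 23 nL compound in DMSO, incubate at 37 C, read luminescence at 0, 8, 16, 24, 32, 40 h.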

[15] = A CellTox Green Cytotoxicity Assay to monitor cytotoxicity in HEK293 cells - 24 hour (AID 1224875); note: nearly all actives have a fitted effect of over 45% in size
Outline: as §3

[16] = A CellTox Green Cytotoxicity Assay to monitor cytotoxicity in HepG2 cells - 16 hour (AID 1224876); note: nearly all actives have a fitted effect of over 45% in size
Outline: (§5)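 Cytotoxicity was tracked as dead-cell DNA fluorescence in HepG2 cells treated with test compounds at 37 C; each time-point value comes from one kinetic series spanning 0, 8, 16, 24, 32 and 40 h.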

[17] = qHTS RealTime-Glo MT Cell Viability Assay in HepG2 cells - 32 hour (AID 1224877); note: nearly all actives have a fitted effect of over 55% in size
Outline: as §1

[18] = A CellTox Green Cytotoxicity Assay to monitor cytotoxicity in HepG2 cells - 24 hour (AID 1224878); note: nearly all actives have a fitted effect of over 45% in size
Outline: as §5

[19] = A CellTox Green Cytotoxicity Assay to monitor cytotoxicity in HepG2 cells - 40 hour (AID 1224879); note: nearly all actives have a fitted effect of over 40% in size
Outline: as §5

[20] = qHTS assay to identify small molecule agonists of the hypoxia (HIF-1) signaling pathway (AID 1224846; active = well fitted activation curve with a large enough effect in the signal ratio in the repeat runs, not every such curve was filed as active; the % refers to the signal ratio)
Outline: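 ME-180 HRE-bla reporter cells; compounds in DMSO, 17 h at 37C; read-out beta-lactamase via CCF4-AM FRET.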
% is set by controls: 0 for no effect and ±100 for the full control effect.

NNC(=O)c1ccncc1
inactive: outcome [1] | Potency [2] | outcome [3] | outcome [4] | Potency [5] | activity change, positive = activation ([6]; at 42.5 µM (top of the series)) -2.18% and 2.7% | activity change, positive = activation ([6]; at 92.4 µM (top of the series)) -1.91% | Potency [7] | Potency [8] | outcome [9] | Potency [10] | Potency [11] | Potency [12] | outcome [13] | max response [14] 1.61% and 0.145% and 4.04% | Potency [15] | Potency [16] | Potency [17] | Potency [18] | Potency [19]

CCCCOC(=O)CC(CC(=O)OCCCC)(OC(C)=O)C(=O)OCCCC
inactive: Potency [2] | outcome [3] | outcome [20] | outcome [4] | activity change, positive = activation ([6]; at 42.5 µM (top of the series)) -18.7% | activity change, positive = activation ([6]; at 92.4 µM (top of the series)) -11.9% and -24.8% | Potency [7] | Potency [8] | outcome [9] | Potency [11] | Potency [12] | outcome [13] | max response [14] -6.55% and -23.8% and -22.3% | Potency [15] | Potency [16] | Potency [17] | Potency [18] | Potency [19]

CCCC(O)C(CC)CO (stereo not drawn)
inactive: Potency [2] | outcome [3] | outcome [20] | Potency [7] | Potency [8] | outcome [9] | Potency [11] | Potency [12] | outcome [13] | max response [14] 0.318% and 1.14% and 0.567% | Potency [15] | Potency [16] | Potency [17] | Potency [18] | Potency [19]

Cc1cn([C@H]2C[C@H](N=[N+]=[N-])[C@@H](CO)O2)c(=O)[nH]c1=O
inactive: Potency [2] | outcome [3] | Potency [5] | activity change, positive = activation ([6]; at 42.5 µM (top of the series)) 1.9% | activity change, positive = activation ([6]; at 92.4 µM (top of the series)) 1.55% and -3.89% | Potency [7] | Potency [8] | outcome [9] | Potency [11] | Potency [12] | outcome [13] | max response [14] -0.145% and 3.87% and 7.29% | Potency [15] | Potency [16] | Potency [17] | Potency [18] | Potency [19]

CNC[C@H](O)c1cccc(O)c1
inactive: Potency [2] | outcome [3] | outcome [20] | outcome [4] | Potency [5] | activity change, positive = activation ([6]; at 42.5 µM (top of the series)) 5.4% | activity change, positive = activation ([6]; at 92.4 µM (top of the series)) -1.31% and 0.843% | Potency [7] | Potency [8] | outcome [9] | Potency [11] | Potency [12] | outcome [13] | max response [14] 8.72% and 5.33% and 3.68% | Potency [15] | Potency [16] | Potency [17] | Potency [18] | Potency [19]

O=C(O)c1cc(N=Nc2ccc(S(=O)(=O)Nc3ccccn3)cc2)ccc1O
inactive: outcome [1] | Potency [2] | Potency [7] | Potency [8] | outcome [9] | Potency [10] | Potency [11] | Potency [12] | outcome [13] | max response [14] -2.85% and -13.7% and 1.5% | Potency [15] | Potency [16] | Potency [17] | Potency [18] | Potency [19]

CCCC(CCC)C(=O)O
inactive: outcome [1] | Potency [2] | outcome [3] | outcome [20] | Potency [7] | Potency [8] | outcome [9] | Potency [11] | Potency [12] | outcome [13] | Potency [15] | Potency [16] | Potency [17] | Potency [18] | Potency [19]

COc1c2occc2cc2ccc(=O)oc12
inactive: outcome [1] | Potency [2] | outcome [3] | Potency [7] | outcome [9] | Potency [10] | Potency [11] | Potency [12] | outcome [13] | max response [14] -18.6% | Potency [15] | Potency [16] | Potency [17] | Potency [18] | Potency [19]
inactive and 21.9 µM (active): Potency [8]
active: Potency [14] 21.9 µM

CC(=O)NS(=O)(=O)c1ccc(N)cc1
inactive: Potency [2] | outcome [3] | Potency [7] | Potency [8] | outcome [9] | Potency [10] | Potency [11] | Potency [12] | outcome [13] | max response [14] 9.67% and 1.24% and 4.39% | Potency [15] | Potency [16] | Potency [17] | Potency [18] | Potency [19]

Cn1c(=O)c2[nH]cnc2n(C)c1=O
inactive: outcome [1] | Potency [2] | outcome [3] | outcome [4] | Potency [7] | Potency [8] | outcome [9] | Potency [11] | Potency [12] | outcome [13] | max response [14] 0.637% and -1.08% and -2.33% | Potency [15] | Potency [16] | Potency [17] | Potency [18] | Potency [19]

Nc1ccn([C@H]2CC[C@@H](CO)O2)c(=O)n1
inactive: outcome [1] | Potency [2] | outcome [3] | outcome [4] | Potency [7] | Potency [8] | outcome [9] | Potency [10] | Potency [11] | Potency [12] | outcome [13] | max response [14] 5.91% and 4.06% and 6.95% | Potency [15] | Potency [16] | Potency [17] | Potency [18] | Potency [19]

O=C(O)c1[nH]n(-c2ccc(S(=O)(=O)O)cc2)c(=O)c1N=Nc1ccc(S(=O)(=O)O)cc1
inactive: outcome [1] | Potency [2] | outcome [20] | Potency [7] | Potency [8] | outcome [9] | Potency [11] | Potency [12] | outcome [13] | max response [14] -3.28% and -13% and 0.864% | Potency [15] | Potency [16] | Potency [17] | Potency [18] | Potency [19]

Cc1ccc(S(=O)(=O)NC(=O)NN2CCCCCC2)cc1
inactive: outcome [1] | Potency [2] | outcome [3] | Potency [5] | activity change, positive = activation ([6]; at 42.5 µM (top of the series)) -3.23% | activity change, positive = activation ([6]; at 92.4 µM (top of the series)) -0.537% and -0.346% | Potency [7] | Potency [8] | outcome [9] | Potency [10] | Potency [11] | Potency [12] | outcome [13] | max response [14] 3.5% and 3.12% and 7.81% | Potency [15] | Potency [16] | Potency [17] | Potency [18] | Potency [19]
